Several values for one entry are separate records, joined by “and”; a condition that tells them apart may be missing. Equal entries are not always repeated. Hit rate of the full screen: of about 5,500 compounds, about 2,000 (36%) were called active. Not shown: some 18% with an inconclusive outcome. Cut-off read from the data, not from the text of the source: active = normalized growth mostly below about 0.91 (no sharp cut-off); inconclusive = no clear call, values can overlap the other calls; inactive = mostly above about 0.92. The list shows a part of the results.
Experiment: chemical genetic growth profiling, strain panel (AID 1159580);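 note: tested at 20 µM; growth read once vehicle control cultures reached saturation at 30 °C; 1 = growth at the plate median or of vehicle wells; lower values mean less growth of the strain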
Conditions: S. cerevisiae deletion strains, growth OD
[1] = locus YMR263W, strain SAP30, stronger effect = lower value
[2] = locus YMR307W, strain GAS1, stronger effect = lower value
[3] = locus YNL128W, strain TEP1, stronger effect = lower value
[4] = locus YNL153C, strain GIM3, stronger effect = lower value

Measured: normalized growth

COc1c2c(nc3ccccc13)OC(C(C)(O)CO)C2 (stereo not given)
inactive: locus YAL040C, strain CLN3, stronger effect = lower value 1.01 | locus YCL061C, strain MRC1 (second series), stronger effect = lower value 1.01 | locus YDR363W, strain ESC2, stronger effect = lower value 0.993 | locus YER002W, strain NOP16, stronger effect = lower value 1.01 | locus YJR075W, strain HOC1, stronger effect = lower value 0.994 | [1] 0.998 | [2] 1.01 | [3] 1.02 | [4] 1.04 | locus YNL175C, strain NOP13, stronger effect = lower value 1.01 | locus YNL197C, strain WHI3, stronger effect = lower value 1.01 | locus YNL224C, strain SQS1, stronger effect = lower value 1.01 | locus YOR083W, strain WHI5 (second series), stronger effect = lower value 1 | locus YPL055C, strain LGE1, stronger effect = lower value 0.99 | locus YPL241C, strain CIN2, stronger effect = lower value 1

COc1c2ccccc2nc2occc12
active: locus YBR009C, strain hhf1, stronger effect = lower value 0.867 | locus YCL016C, strain dcc1, stronger effect = lower value 0.9 | locus YCL069W, strain vba3, stronger effect = lower value 0.882 | locus YDL192W, strain arf1, stronger effect = lower value 0.89 | locus YDR101C, strain arx1, stronger effect = lower value 0.876 | locus YDR195W, strain ref2 1.32 [resistant] | locus YDR502C, strain sam2, stronger effect = lower value 0.918 | locus YER015W, strain faa2, stronger effect = lower value 0.923 | locus YER155C, strain BEM2 (second series), stronger effect = lower value 0.648 | locus YGL086W, strain mad1, stronger effect = lower value 0.907 | locus YGL240W, strain doc1, stronger effect = lower value 0.791 | locus YGR135W, strain pre9, stronger effect = lower value 0.888 | locus YGR252W, strain gcn5, stronger effect = lower value 0.728 | locus YHR142W, strain chs7, stronger effect = lower value 0.842 | locus YHR200W, strain rpn10, stronger effect = lower value 0.882 | locus YJL164C, strain tpk1, stronger effect = lower value 0.907 | locus YJL166W, strain qcr8, stronger effect = lower value 0.901 | locus YKR001C, strain vps1, stronger effect = lower value 0.766 | locus YLL001W, strain dnm1, stronger effect = lower value 0.872 | locus YLR320W, strain mms22, stronger effect = lower value 0.871 | locus YLR330W, strain CHS5, stronger effect = lower value 0.917 | locus YLR371W, strain rom2, stronger effect = lower value 0.81 | locus YLR418C, strain cdc73, stronger effect = lower value 0.744 | locus YML032C, strain rad52, stronger effect = lower value 0.786 | locus YMR058W, strain fet3, stronger effect = lower value 0.894 | locus YNL071W, strain lat1, stronger effect = lower value 0.914 | locus YNL248C, strain rpa49, stronger effect = lower value 0.75 | locus YOL147C, strain pex11, stronger effect = lower value 0.924 | locus YOR001W, strain rrp6, stronger effect = lower value 0.89 | locus YOR083W, strain WHI5, stronger effect = lower value 0.852 | locus YOR106W, strain vam3, stronger effect = lower value 0.824 | locus YOR184W, strain ser1, stronger effect = lower value 0.855 | locus YOR270C, strain vph1, stronger effect = lower value 0.73 | locus YOR290C, strain snf2, stronger effect = lower value 0.858 | locus YPL051W, strain arl3, stronger effect = lower value 0.892 | locus YPL078C, strain atp4, stronger effect = lower value 0.842 | locus YPL106C, strain sse1, stronger effect = lower value 0.826 | strain wtn01, stronger effect = lower value 0.894
inactive: locus YAL013W, strain DEP1, stronger effect = lower value 0.918 | locus YAL021C, strain ccr4, stronger effect = lower value 0.943 | locus YAL026C, strain drs2, stronger effect = lower value 0.914 | locus YAL030W, strain snc1, stronger effect = lower value 0.971 | locus YBL061C, strain skt5, stronger effect = lower value 0.956 | locus YBR021W, strain FUR4, stronger effect = lower value 0.993 | locus YBR023C, strain chs3, stronger effect = lower value 0.926 | locus YBR171W, strain sec66, stronger effect = lower value 0.942 | locus YBR229C, strain ROT2, stronger effect = lower value 1 | locus YBR231C, strain swc5, stronger effect = lower value 0.969 | locus YBR279W, strain paf1, stronger effect = lower value 0.949 | locus YCL011C, strain gbp2, stronger effect = lower value 0.913 | locus YCL029C, strain bik1, stronger effect = lower value 0.953 | locus YCR088W, strain abp1, stronger effect = lower value 0.991 | locus YDL005C, strain med2, stronger effect = lower value 0.972 | locus YDL035C, strain GPR1, stronger effect = lower value 0.929 | locus YDL040C, strain nat1, stronger effect = lower value 0.982 | locus YDL074C, strain BRE1, stronger effect = lower value 0.867 | locus YDL101C, strain DUN1, stronger effect = lower value 0.934 | locus YDL185W, strain tfp1, stronger effect = lower value 0.99 | locus YDR001C, strain nth1, stronger effect = lower value 0.966 | locus YDR069C, strain doa4, stronger effect = lower value 0.942 | locus YDR137W, strain rgp1, stronger effect = lower value 0.93 | locus YDR159W, strain sac3, stronger effect = lower value 0.931 | locus YDR162C, strain NBP2, stronger effect = lower value 0.926 | locus YDR297W, strain sur2, stronger effect = lower value 0.97 | locus YDR318W, strain mcm21, stronger effect = lower value 0.928 | locus YDR334W, strain swr1, stronger effect = lower value 0.945 | locus YDR335W, strain msn5, stronger effect = lower value 0.938 | locus YDR388W, stronger effect = lower value 0.993 | locus YDR392W, strain spt3, stronger effect = lower value 0.767 | locus YEL003W, strain gim4, stronger effect = lower value 0.941 | locus YEL037C, strain rad23, stronger effect = lower value 0.954 | locus YEL061C, strain CIN8 (second series), stronger effect = lower value 0.976 | locus YEL061C, strain CIN8, stronger effect = lower value 0.993 | locus YER016W, strain bim1, stronger effect = lower value 0.981 | locus YER110C, stronger effect = lower value 0.937 | locus YER111C, strain swi4, stronger effect = lower value 0.981 | locus YER155C, strain BEM2, stronger effect = lower value 1.02 | locus YER167W, strain BCK2, stronger effect = lower value 0.941 | locus YFR010W, strain ubp6, stronger effect = lower value 0.919 | locus YGL078C, strain dbp3, stronger effect = lower value 0.944 | locus YGL167C, strain pmr1, stronger effect = lower value 0.949 | locus YGL173C, strain kem1, stronger effect = lower value 0.941 | locus YGL227W, strain vid30, stronger effect = lower value 0.989 | locus YGL248W, strain PDE1, stronger effect = lower value 0.929 | locus YGL253W, strain hxk2, stronger effect = lower value 0.946 | locus YHR013C, strain ard1, stronger effect = lower value 0.967 | locus YHR027C, strain rpn1, stronger effect = lower value 0.932 | locus YHR030C, strain SLT2, stronger effect = lower value 1 and 0.88 | locus YHR079C, strain IRE1 (second series), stronger effect = lower value 0.994 | locus YHR079C, strain IRE1, stronger effect = lower value 0.868 | locus YHR094C, strain hxt1, stronger effect = lower value 1.01 | locus YHR129C, strain ARP1, stronger effect = lower value 0.967 | locus YIL066C, strain RNR3, stronger effect = lower value 0.91 | locus YIL073C, strain SPO22, stronger effect = lower value 0.939 | locus YIL125W, strain kgd1, stronger effect = lower value 0.981 | locus YIR030C, strain dcg1, stronger effect = lower value 0.992 | locus YJL092W, strain hpr5, stronger effect = lower value 0.954 | locus YJL095W, strain BCK1 (second series), stronger effect = lower value 0.968 | locus YJL115W, strain asf1, stronger effect = lower value 0.947 | locus YJL129C, strain trk1, stronger effect = lower value 1.02 | locus YJL134W, strain LCB3, stronger effect = lower value 1.01 | locus YJL154C, strain vps35, stronger effect = lower value 0.979 | locus YJL168C, strain set2, stronger effect = lower value 0.991 | locus YJL187C, strain SWE1 (second series), stronger effect = lower value 0.927 | locus YJL187C, strain SWE1, stronger effect = lower value 0.968 | locus YJR066W, strain TOR1, stronger effect = lower value 0.894 | locus YKL009W, strain mrt4, stronger effect = lower value 0.881 | locus YKL068W, stronger effect = lower value 1.02 | locus YKL085W, strain MDH1 (second series), stronger effect = lower value 0.984 | locus YKL085W, strain MDH1, stronger effect = lower value 0.984 | locus YKL160W, strain elf1, stronger effect = lower value 0.917 | locus YKR026C, strain gcn3, stronger effect = lower value 0.982 | locus YKR091W, strain srl3, stronger effect = lower value 0.969 | locus YLL026W, stronger effect = lower value 0.974 | locus YLL041C, strain sdh2, stronger effect = lower value 0.963 | locus YLR027C, strain aat2, stronger effect = lower value 0.946 | locus YLR039C, strain RIC1, stronger effect = lower value 0.925 | locus YLR058C, strain SHM2, stronger effect = lower value 0.957 | locus YLR102C, strain apc9, stronger effect = lower value 1 | locus YLR113W, strain HOG1, stronger effect = lower value 0.872 | locus YLR221C, strain rsa3, stronger effect = lower value 0.927 | locus YLR258W, strain gsy2, stronger effect = lower value 0.938 | locus YLR262C, strain YPT6 (second series), stronger effect = lower value 0.884 | locus YLR262C, strain YPT6, stronger effect = lower value 1.04 | locus YLR268W, strain sec22, stronger effect = lower value 0.896 | locus YLR342W, strain FKS1, stronger effect = lower value 0.974 | locus YLR357W, strain rsc2, stronger effect = lower value 1.04 | locus YLR370C, strain arc18, stronger effect = lower value 0.967 | locus YLR384C, strain iki3, stronger effect = lower value 0.981 | locus YML016C, strain PPZ1, stronger effect = lower value 0.975 | locus YML120C, strain ndi1, stronger effect = lower value 0.915 | locus YML124C, strain tub3, stronger effect = lower value 0.978 | locus YMR078C, strain ctf18, stronger effect = lower value 0.974 | locus YMR125W, strain sto1, stronger effect = lower value 0.983 | locus YMR129W, stronger effect = lower value 0.975 | locus YMR205C, strain PFK2, stronger effect = lower value 0.938 | locus YMR223W, strain ubp8, stronger effect = lower value 0.912 | locus YMR231W, strain pep5, stronger effect = lower value 0.994 | [1] 0.952 | [2] 1.15 | locus YNL067W, strain RPL9B, stronger effect = lower value 0.951 | [3] 0.952 | [4] 0.889 | locus YNL183C, strain NPR1, stronger effect = lower value 0.865 | locus YNL209W, strain ssb2, stronger effect = lower value 0.952 | locus YNL233W, strain BNI4, stronger effect = lower value 0.888 | locus YNL250W, strain rad50, stronger effect = lower value 0.963 | locus YNL271C, strain bni1, stronger effect = lower value 0.985 | locus YNL298W, strain CLA4, stronger effect = lower value 0.909 | locus YNL307C, strain MCK1, stronger effect = lower value 0.908 | locus YNL322C, strain KRE1 (second series), stronger effect = lower value 0.982 | locus YNR049C, strain mso1, stronger effect = lower value 0.983 | locus YNR052C, strain pop2, stronger effect = lower value 0.955 | locus YOL012C, strain htz1 1.22 | locus YOR061W, strain CKA2, stronger effect = lower value 0.962 | locus YOR069W, strain VPS5, stronger effect = lower value 0.985 | locus YOR070C, strain gyp1, stronger effect = lower value 0.965 | locus YOR080W, strain dia2, stronger effect = lower value 0.962 | locus YOR136W, strain idh2, stronger effect = lower value 0.978 | locus YOR144C, strain elg1, stronger effect = lower value 0.97 | locus YOR231W, strain MKK1, stronger effect = lower value 0.861 | locus YOR265W, strain rbl2, stronger effect = lower value 0.98 | locus YOR316C, strain cot1, stronger effect = lower value 1.02 | locus YPL240C, strain hsp82, stronger effect = lower value 0.973 | locus YPL256C, strain CLN2, stronger effect = lower value 0.981 | locus YPR119W, strain clb2, stronger effect = lower value 1 | locus YPR141C, strain kar3, stronger effect = lower value 1.04 | locus YPR163C, strain tif3, stronger effect = lower value 0.925 | locus YPR167C, strain met16, stronger effect = lower value 0.953
0.873 (inactive) and 0.874 (active): locus YJL095W, strain BCK1, stronger effect = lower value

— PubChem BioAssay AID1159580 (chemical genetic matrix, 2015)
